PubChem BioAssay (NCATS)
A number with no mark means an inactive call. Results filed as inconclusive are left out. Where a call stands in place of a potency, no number is given. The source made the active and inactive calls. Calls come from the whole dose curve; as a rule, active = well fitted curve in the direction sought with a large enough effect; inconclusive = small, poorly fitted or top-dose-only effect, or another doubt; inactive = no such curve, though single readings can be large; an effect the other way counts as inactive or inconclusive.

Legend:
[1] = target: Glutathione peroxidase 1 (Homo sapiens) (UniProt P07203); assay: Primary qHTS Assay for Inhibitors of Recombinant Selenoprotein Glutathione Peroxidase 1 (GPX1) (AID 1845191); note: nearly all actives have a fitted effect of over 65% in size
Sequence of Glutathione peroxidase 1 (Homo sapiens) (P07203 whole entry, looked up): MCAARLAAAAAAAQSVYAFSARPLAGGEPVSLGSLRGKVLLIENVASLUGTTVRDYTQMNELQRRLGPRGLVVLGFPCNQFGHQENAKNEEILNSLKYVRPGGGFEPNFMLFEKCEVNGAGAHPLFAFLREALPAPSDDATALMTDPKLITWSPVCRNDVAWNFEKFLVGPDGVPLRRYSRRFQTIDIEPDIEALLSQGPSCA
In short: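 10 nM GPX1 + cpd, 30 min RT; start w/ 1 mM GSH, 0.5 mM cumene hydroperoxide, 0.5 mM NADPH, 100 nM GR, 0.01% BSA; buffer 50 mM Tris-HCl pH 7.5, 2 mM EDTA, 150 mM NaCl; Fl 340/450, 0 & 15 min.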

[2] = target: Phospholipid hydroperoxide glutathione peroxidase GPX4 (Homo sapiens) (UniProt P36969); assay: Primary qHTS Assay for Inhibitors of Recombinant Selenoprotein Glutathione Peroxidase 4 (GPX4) (AID 1845192); note: nearly all actives have a fitted effect of over 65% in size
Sequence of Phospholipid hydroperoxide glutathione peroxidase GPX4 (Homo sapiens) (P36969 whole entry, looked up): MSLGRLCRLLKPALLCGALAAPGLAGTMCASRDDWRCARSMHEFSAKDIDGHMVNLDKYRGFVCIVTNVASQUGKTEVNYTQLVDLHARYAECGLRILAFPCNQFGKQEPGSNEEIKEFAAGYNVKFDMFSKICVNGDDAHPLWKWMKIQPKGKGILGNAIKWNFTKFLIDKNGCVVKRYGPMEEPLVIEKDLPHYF
In short: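 NADPH consumption, followed by fluorescence at 340/450 nm between 0 and 15 min, reports GPX4 activity via coupled glutathione reductase (100 nM). Enzyme 200 nM was pre-exposed to compound 30 min; 0.5 mM cumene hydroperoxide and 1 mM GSH served as substrates.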

[3] = Quantitative High-Throughput drug screen in 47 multiple myeloma cell lines against the NCATS MIPE library collection: FR4_PLB cell viability assay (AID 1918924; note: nearly all actives have a fitted effect of over 35% in size; note: potency is the fitted concentration of half-maximal effect)
In short: (§1)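 Primary qHTS used for cherry-picking: cells at 500/well, library compounds for 48 h (37C, 5% CO2), luminescent ATP assay.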

[4] = Quantitative High-Throughput drug screen in 47 multiple myeloma cell lines against the NCATS MIPE library collection: Delta47_JCRB cell viability assay (AID 1918925; note: nearly all actives have a fitted effect of over 45% in size; note: potency is the fitted concentration of half-maximal effect)
In short: (§2)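 We plated 500 myeloma cells per well, pinned in MIPE 4.0 compounds, and incubated for 48 hours at 37C. ATP was then quantified with CellTiter-Glo, with DMSO and media-only wells defining 100% and 0%.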

[5] = Quantitative High-Throughput drug screen in 47 multiple myeloma cell lines against the NCATS MIPE library collection: EJM_DSMZ cell viability assay (AID 1918926; note: nearly all actives have a fitted effect of over 30% in size; note: potency is the fitted concentration of half-maximal effect)
In short: as §2

[6] = Quantitative High-Throughput drug screen in 47 multiple myeloma cell lines against the NCATS MIPE library collection: AMO1_DSMZ cell viability assay (AID 1918927; note: nearly all actives have a fitted effect of over 30% in size; note: potency is the fitted concentration of half-maximal effect)
In short: as §2

[7] = Quantitative High-Throughput drug screen in 47 multiple myeloma cell lines against the NCATS MIPE library collection: ARP1_JJKsccF8 cell viability assay (AID 1918928; note: nearly all actives have a fitted effect of over 40% in size; note: potency is the fitted concentration of half-maximal effect)
In short: (§3)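 Myeloma cells, 500 per well, were exposed to MIPE 4.0 drugs by pin transfer for 48 h at 37 °C, 5% CO2. Viability was read as ATP luminescence with CellTiter-Glo, normalised to DMSO-only (100%) and medium-only (0%) wells.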

[8] = Quantitative High-Throughput drug screen in 47 multiple myeloma cell lines against the NCATS MIPE library collection: ARD_JJKsccE7 cell viability assay (AID 1918929; note: potency is the fitted concentration of half-maximal effect)
In short: as §2

[9] = Quantitative High-Throughput drug screen in 47 multiple myeloma cell lines against the NCATS MIPE library collection: Karpas620_DSMZ cell viability assay (AID 1918959); note: nearly all actives have a fitted effect of over 30% in size; note: potency is the fitted concentration of half-maximal effect
In short: as §1

[10] = Quantitative High-Throughput drug screen in 47 multiple myeloma cell lines against the NCATS MIPE library collection: KMM1_JCRB cell viability assay (AID 1918960); note: nearly all actives have a fitted effect of over 30% in size; note: potency is the fitted concentration of half-maximal effect
In short: as §3

[11] = target: Metallo-beta-lactamase type 2 (Klebsiella pneumoniae) (UniProt C7C422); assay: qHTS to identify inhibitors of the New Delhi Metallo-beta-lactamase (NDM): assay validation screen against the NCATS LOPAC Collection (AID 1794843);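 note: nitrocefin turnover by NDM-1 measured as 485 nm absorbance at plateau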
Sequence of Metallo-beta-lactamase type 2 (Klebsiella pneumoniae) (C7C422 whole entry, looked up): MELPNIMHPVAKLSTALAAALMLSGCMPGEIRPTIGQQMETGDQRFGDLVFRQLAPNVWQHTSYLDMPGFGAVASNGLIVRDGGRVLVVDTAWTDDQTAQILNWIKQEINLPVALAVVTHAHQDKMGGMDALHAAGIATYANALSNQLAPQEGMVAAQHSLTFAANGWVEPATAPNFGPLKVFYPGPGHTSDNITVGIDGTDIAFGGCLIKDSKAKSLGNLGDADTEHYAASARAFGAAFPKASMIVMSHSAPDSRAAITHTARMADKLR
In short: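 NDM-1 at 2 nM final in 50 mM HEPES pH 7.0 with 1 uM ZnSO4 and 0.01% Tween20 was preincubated with library compounds in DMSO. Nitrocefin (50 uM stock) was then added, and absorbance at 485 nm was read at the kinetic plateau.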

[12] = target: Luciferin 4-monooxygenase (Photinus pyralis) (UniProt P08659); assay: Primary firefly luciferase (FLuc) qHTS assay for identification of artifact compounds. (AID 1845220); conditions: outcome: dose series up to 54.1 µM; note: nearly all actives have a fitted effect of over 60% in size
In short: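 Cell-free, 1536-well qHTS. Buffer pH 7.6 with 0.01% Tween-20 and 0.05% BSA; 10 uM D-luciferin, 10 uM ATP; 10 nM P. pyralis luciferase; luminescence after 5 min.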

[13] = Primary fluorescence-based thiol-reactive (MSTI) qHTS assay for identification of artifact compounds. (AID 1845221); note: nearly all actives have a fitted effect of over 65% in size; note: potency is the fitted concentration of half-maximal effect
In short: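 MSTI probe at 4 uM final in 2% DMSO/PBS pH 7.4; compounds, 1 h at room temperature in dark. Fluorescence Ex/Em 525/598 nm, normalised to Acetyl-MSTI and MSTI, fitted to 4-parameter Hill.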

[14] = tested on: Nanoluciferase (engineered Oplophorus gracilirostris luciferase); assay: Primary Nanoluciferase (NLuc) qHTS assay for identification of artifact compounds. (AID 1845222)
In short: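 Compounds are pinned into diluted (1:55) conditioned medium of NLuc-expressing S16 cells and held 15 min at room temperature protected from light. Nano-Glo substrate follows, and luminescence is read 5 min later.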

[15] = Primary redox qHTS assay for identification of artifact compounds. (AID 1845223); note: potency is the fitted concentration of half-maximal effect
In short: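 Amplex Red (25 uM) and HRP (250 mU/mL) in HBSS, with compounds for 15 min, then 250 uM DTT for 30 min, room temperature, dark. Fluorescence 525/598 nm read; normalized to DMSO and 10 uM DA3003; Hill fit.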

[16] = Quantitative High-Throughput drug screen in 47 multiple myeloma cell lines against the NCATS MIPE library collection: Karpas417_ECACC cell viability assay (AID 1918961); conditions: Karpas417 myeloma viability, CellTiter-Glo ATP luminescence, 48 h; viability (% of DMSO): at 45.8 µM (top of the series); note: potency is the fitted concentration of half-maximal effect
In short: as §2

[17] = Viability counterscreen for agonist of constitutive androstane receptor (CAR) against the NCATS DSHEA and TCM libraries (AID 1794838);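 note: HepG2 cells with CYP2B6 reporter and hCAR plus 0.75 µM PK11195 antagonist; cells exposed to compound for 24 h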
In short: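 In agonist mode, PK11195 is added at 0.75 uM final to HepG2-CYP2B6-hCAR cells dosed with test substances. Cultures incubate 24 h at 37C before a protease-based fluorogenic viability readout.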

[18] = HepG2 viability counterscreen (readout 2: ATP content) against the NCATS DSHEA and TCM libraries (AID 1794840);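 note: HepG2 cells exposed to substances for about 24 h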
In short: (§4)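 Cytotoxicity was assessed in HepG2 cells plated at 1,000 cells/well and exposed for about 24 hours to a concentration series. Protease activity and ATP content were measured sequentially in each well.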

[19] = HepG2 viability counterscreen (readout 1: protease activity) against the NCATS DSHEA and TCM libraries (AID 1794841);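 note: cells exposed to compounds for about 24 h before the protease read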
In short: as §4

SMILES: CC(C)C[C@H](NC(=O)[C@H](CCc1ccccc1)NC(=O)CN1CCOCC1)C(=O)N[C@@H](Cc1ccccc1)C(=O)N[C@@H](CC(C)C)C(=O)[C@@]1(C)CO1
- Potency [1]: inactive
- Potency [2]: inactive
- Potency [3]: 8.3 nM (active)
- Potency [4]: 1 nM (active)
- Potency [5]: 10.5 nM (active)
- Potency [6]: 6.6 nM (active)
- Potency [7]: 7.4 nM (active)
- Potency [8]: 1 nM (active)
- Potency [9]: 1 nM (active)
- Potency [10]: 1 nM (active)

SMILES: CC1=C(C(=O)O)N2C(=O)[C@@H](NC(=O)C(N)c3ccccc3)[C@H]2SC1 (stereo not given in full)
- outcome [11]: inactive
- Potency [1]: inactive
- Potency [2]: inactive
- Potency [3]: inactive
- Potency [5]: inactive
- Potency [6]: inactive
- Potency [7]: inactive
- Potency [8]: inactive
- Potency [9]: inactive
- Potency [10]: inactive

SMILES: CC1=NN(c2ccccc2)C(=O)C1
- Potency [1]: inactive
- Potency [2]: inactive
- outcome [12]: inactive
- Potency [13]: 8440 nM (active)
- outcome [14]: inactive
- Potency [15]: 3360 nM (active)
- Potency [3]: inactive
- Potency [4]: inactive
- Potency [7]: inactive
- Potency [8]: inactive
- Potency [9]: inactive
- Potency [10]: inactive

SMILES: CNS(=O)(=O)CCc1ccc2[nH]cc(C3CCN(C)CC3)c2c1
- outcome [11]: inactive
- Potency [1]: inactive
- outcome [12]: inactive
- Potency [13]: inactive
- outcome [14]: inactive
- Potency [15]: inactive
- Potency [4]: 1180 nM (active)
- Potency [6]: 2350 nM (active)
- Potency [8]: 10500 nM (active)
- Potency [9]: inactive
- Potency [10]: 18700 nM (active)
- Potency [16]: 16600 nM (active)

SMILES: COc1ccc2cc3[n+](cc2c1OC)CCc1cc2c(cc1-3)OCO2
- outcome [17]: inactive
- outcome [18]: inactive
- outcome [19]: inactive
- Potency [1]: inactive
- Potency [2]: inactive
- Potency [3]: 14800 nM (active)
- Potency [4]: 5260 nM (active)
- Potency [7]: 6620 nM (active)
- Potency [8]: 5900 nM (active)
- Potency [9]: 14800 nM (active)
- Potency [10]: 10500 nM (active)
- Potency [16]: 9350 nM (active)

SMILES: Nc1nc(N)c2nc(CNc3ccc(C(=O)NC(CCC(=O)O)C(=O)O)cc3)cnc2n1 (stereo not given)
- outcome [11]: inactive
- Potency [1]: inactive
- Potency [4]: inactive
- Potency [6]: 23.5 nM (active)
- Potency [7]: 37.2 nM (active)
- Potency [8]: 11.8 nM (active)
- Potency [9]: inactive

SMILES: CC(C)NCC(O)c1ccc(NS(C)(=O)=O)cc1 (stereo not given)
- outcome [11]: inactive
- Potency [1]: inactive
- Potency [3]: inactive
- Potency [4]: inactive
- Potency [8]: inactive
- Potency [10]: inactive
- Potency [16]: inactive

SMILES: CCN(CC)CCn1c(=O)c(Cc2ccc(OC)cc2)nc2ccccc21
- outcome [11]: inactive
- Potency [1]: inactive
- Potency [2]: inactive
- Potency [5]: inactive
- Potency [6]: inactive
- Potency [7]: inactive
- Potency [8]: inactive
- Potency [9]: inactive
- Potency [10]: inactive
- Potency [16]: inactive

SMILES: Nc1nc(F)nc2c1ncn2[C@@H]1O[C@H](CO)[C@@H](O)[C@@H]1O
- Potency [1]: inactive
- Potency [2]: inactive
- outcome [12]: inactive
- Potency [13]: inactive
- outcome [14]: inactive
- Potency [15]: inactive
- Potency [3]: 187 nM (active)
- Potency [4]: 148 nM (active)
- Potency [5]: 418 nM (active)
- Potency [6]: 372 nM (active)
- Potency [7]: 264 nM (active)
- Potency [8]: 332 nM (active)
- Potency [9]: 296 nM (active)
- Potency [10]: 526 nM (active)
- Potency [16]: 46.9 nM (active)
